Key:
Assay in all cases: log2 ratio of Biotin-Ahx-Ub-VS probe labelling (fragment/DMSO); higher = less target engagement (more negative = stronger competition), active = hit call of the paper (q ≤ 0.05, log2 ratio ≤ -1)
Conditions in all cases: compound concentration: 200 uM; treatment time: 3 h
[1] = molecular target: T1, USP19 (UniProt O94966)
T1 sequence (whole entry): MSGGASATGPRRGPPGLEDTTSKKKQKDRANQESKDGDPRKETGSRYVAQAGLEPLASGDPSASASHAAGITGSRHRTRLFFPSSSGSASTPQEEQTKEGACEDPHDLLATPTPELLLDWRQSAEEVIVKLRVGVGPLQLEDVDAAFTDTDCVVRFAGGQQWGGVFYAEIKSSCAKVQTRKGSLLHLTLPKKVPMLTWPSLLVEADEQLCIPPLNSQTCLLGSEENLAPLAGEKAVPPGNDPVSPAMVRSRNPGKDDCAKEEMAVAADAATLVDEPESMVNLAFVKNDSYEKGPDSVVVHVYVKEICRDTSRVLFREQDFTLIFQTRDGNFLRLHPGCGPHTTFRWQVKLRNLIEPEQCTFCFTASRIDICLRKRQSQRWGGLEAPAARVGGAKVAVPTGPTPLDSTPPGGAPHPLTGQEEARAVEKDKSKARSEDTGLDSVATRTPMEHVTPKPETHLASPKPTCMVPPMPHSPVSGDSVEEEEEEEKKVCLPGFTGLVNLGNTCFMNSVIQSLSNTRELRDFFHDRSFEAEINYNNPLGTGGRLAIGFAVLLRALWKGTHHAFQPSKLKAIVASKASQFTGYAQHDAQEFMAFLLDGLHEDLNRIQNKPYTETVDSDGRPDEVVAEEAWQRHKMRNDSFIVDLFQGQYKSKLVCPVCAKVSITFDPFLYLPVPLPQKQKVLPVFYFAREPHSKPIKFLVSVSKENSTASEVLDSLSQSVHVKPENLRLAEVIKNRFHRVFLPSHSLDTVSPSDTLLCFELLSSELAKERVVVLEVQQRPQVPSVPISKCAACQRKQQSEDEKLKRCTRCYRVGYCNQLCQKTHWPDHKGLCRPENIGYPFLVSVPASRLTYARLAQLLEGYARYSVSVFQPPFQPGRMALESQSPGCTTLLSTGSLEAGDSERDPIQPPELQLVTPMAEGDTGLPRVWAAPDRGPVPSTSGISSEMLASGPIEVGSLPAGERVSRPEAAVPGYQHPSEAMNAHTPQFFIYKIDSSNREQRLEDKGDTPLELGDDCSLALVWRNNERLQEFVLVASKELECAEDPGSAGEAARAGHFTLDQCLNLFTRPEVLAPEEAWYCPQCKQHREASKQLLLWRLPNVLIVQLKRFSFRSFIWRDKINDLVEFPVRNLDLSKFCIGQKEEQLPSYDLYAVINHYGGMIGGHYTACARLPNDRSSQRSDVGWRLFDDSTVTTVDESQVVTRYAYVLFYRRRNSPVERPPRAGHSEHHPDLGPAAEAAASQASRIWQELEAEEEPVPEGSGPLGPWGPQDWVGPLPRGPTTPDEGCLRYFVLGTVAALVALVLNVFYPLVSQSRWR
How it was run: (§1)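 HEK293T lysate, 495 µg per sample in Tris/CHAPS/IGEPAL buffer with protease inhibitors, was treated in triplicate with fragment at 200 µM or vehicle for 3 h and then with Biotin-Ahx-Ub-VS at 0.5 µM final for 1 h. Labelled DUBs were NeutrAvidin-enriched, digested with LysC and trypsin, and run by diaPASEF LC-MS/MS. Spectronaut label-free quantities were global-median-normalised, and values are average log2 fragment/vehicle ratios by unpaired t-test on proteins with ≥2 unique peptides.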

[2] = molecular target: USP24 (UniProt Q9UPU5)
How it was run: as §1

[3] = molecular target: T2, USP25 (UniProt Q9UHP3)
T2 sequence (whole entry): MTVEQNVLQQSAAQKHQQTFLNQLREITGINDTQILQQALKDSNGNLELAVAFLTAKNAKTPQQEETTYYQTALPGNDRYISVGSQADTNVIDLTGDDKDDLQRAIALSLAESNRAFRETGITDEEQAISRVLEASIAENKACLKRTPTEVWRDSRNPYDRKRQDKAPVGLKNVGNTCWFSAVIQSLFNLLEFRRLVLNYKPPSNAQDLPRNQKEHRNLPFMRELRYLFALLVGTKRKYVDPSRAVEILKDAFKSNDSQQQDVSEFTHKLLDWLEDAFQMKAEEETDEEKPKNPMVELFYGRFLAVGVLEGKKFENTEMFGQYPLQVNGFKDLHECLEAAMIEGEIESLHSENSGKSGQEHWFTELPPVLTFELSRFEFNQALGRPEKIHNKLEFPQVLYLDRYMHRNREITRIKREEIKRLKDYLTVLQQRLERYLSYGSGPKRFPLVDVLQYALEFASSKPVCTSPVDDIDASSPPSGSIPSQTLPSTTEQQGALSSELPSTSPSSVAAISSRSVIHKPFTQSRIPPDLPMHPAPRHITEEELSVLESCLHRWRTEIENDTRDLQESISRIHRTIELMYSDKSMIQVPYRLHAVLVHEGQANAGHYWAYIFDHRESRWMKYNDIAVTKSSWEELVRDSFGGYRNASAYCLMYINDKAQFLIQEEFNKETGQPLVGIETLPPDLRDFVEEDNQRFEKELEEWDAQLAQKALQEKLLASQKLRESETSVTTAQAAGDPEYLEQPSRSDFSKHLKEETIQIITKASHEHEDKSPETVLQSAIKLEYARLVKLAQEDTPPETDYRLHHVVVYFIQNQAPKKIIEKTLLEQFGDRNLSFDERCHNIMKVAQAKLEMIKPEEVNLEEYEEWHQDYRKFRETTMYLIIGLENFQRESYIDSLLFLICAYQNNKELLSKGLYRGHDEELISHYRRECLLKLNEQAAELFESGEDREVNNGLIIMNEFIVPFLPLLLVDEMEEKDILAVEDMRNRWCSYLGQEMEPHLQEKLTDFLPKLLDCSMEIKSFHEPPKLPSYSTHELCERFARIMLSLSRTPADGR
How it was run: as §1

[4] = molecular target: T3, USP28 (UniProt Q96RU2)
T3 sequence (whole entry): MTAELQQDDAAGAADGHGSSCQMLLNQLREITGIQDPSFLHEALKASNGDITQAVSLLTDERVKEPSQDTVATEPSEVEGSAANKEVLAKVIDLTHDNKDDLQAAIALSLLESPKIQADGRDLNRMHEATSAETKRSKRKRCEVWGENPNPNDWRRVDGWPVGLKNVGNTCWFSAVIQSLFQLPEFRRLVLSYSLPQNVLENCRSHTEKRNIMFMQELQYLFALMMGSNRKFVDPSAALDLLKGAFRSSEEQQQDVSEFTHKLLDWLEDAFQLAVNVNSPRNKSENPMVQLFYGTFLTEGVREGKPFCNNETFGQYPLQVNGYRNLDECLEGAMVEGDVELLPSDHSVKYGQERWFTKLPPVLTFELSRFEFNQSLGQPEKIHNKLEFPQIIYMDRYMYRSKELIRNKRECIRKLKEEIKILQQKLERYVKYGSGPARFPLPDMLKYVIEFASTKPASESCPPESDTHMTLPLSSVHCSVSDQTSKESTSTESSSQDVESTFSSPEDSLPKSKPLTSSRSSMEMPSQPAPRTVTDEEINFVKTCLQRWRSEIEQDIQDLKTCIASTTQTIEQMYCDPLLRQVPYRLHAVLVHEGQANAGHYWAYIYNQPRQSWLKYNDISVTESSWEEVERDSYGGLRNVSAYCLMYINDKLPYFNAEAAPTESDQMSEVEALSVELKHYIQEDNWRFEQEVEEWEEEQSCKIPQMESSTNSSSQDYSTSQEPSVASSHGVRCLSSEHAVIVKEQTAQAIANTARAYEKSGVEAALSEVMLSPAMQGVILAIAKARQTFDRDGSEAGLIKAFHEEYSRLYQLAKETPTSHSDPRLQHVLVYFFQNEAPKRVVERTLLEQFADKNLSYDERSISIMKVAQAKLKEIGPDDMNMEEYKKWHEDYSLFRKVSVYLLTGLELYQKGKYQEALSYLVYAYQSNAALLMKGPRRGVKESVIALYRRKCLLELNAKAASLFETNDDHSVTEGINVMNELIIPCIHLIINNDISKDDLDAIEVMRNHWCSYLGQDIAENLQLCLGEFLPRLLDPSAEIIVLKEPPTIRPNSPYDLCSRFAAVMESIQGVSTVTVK
How it was run: as §1

Measured: log2 ratio of Biotin-Ahx-Ub-VS probe labelling

USP24, sequence (Q9UPU5 whole entry): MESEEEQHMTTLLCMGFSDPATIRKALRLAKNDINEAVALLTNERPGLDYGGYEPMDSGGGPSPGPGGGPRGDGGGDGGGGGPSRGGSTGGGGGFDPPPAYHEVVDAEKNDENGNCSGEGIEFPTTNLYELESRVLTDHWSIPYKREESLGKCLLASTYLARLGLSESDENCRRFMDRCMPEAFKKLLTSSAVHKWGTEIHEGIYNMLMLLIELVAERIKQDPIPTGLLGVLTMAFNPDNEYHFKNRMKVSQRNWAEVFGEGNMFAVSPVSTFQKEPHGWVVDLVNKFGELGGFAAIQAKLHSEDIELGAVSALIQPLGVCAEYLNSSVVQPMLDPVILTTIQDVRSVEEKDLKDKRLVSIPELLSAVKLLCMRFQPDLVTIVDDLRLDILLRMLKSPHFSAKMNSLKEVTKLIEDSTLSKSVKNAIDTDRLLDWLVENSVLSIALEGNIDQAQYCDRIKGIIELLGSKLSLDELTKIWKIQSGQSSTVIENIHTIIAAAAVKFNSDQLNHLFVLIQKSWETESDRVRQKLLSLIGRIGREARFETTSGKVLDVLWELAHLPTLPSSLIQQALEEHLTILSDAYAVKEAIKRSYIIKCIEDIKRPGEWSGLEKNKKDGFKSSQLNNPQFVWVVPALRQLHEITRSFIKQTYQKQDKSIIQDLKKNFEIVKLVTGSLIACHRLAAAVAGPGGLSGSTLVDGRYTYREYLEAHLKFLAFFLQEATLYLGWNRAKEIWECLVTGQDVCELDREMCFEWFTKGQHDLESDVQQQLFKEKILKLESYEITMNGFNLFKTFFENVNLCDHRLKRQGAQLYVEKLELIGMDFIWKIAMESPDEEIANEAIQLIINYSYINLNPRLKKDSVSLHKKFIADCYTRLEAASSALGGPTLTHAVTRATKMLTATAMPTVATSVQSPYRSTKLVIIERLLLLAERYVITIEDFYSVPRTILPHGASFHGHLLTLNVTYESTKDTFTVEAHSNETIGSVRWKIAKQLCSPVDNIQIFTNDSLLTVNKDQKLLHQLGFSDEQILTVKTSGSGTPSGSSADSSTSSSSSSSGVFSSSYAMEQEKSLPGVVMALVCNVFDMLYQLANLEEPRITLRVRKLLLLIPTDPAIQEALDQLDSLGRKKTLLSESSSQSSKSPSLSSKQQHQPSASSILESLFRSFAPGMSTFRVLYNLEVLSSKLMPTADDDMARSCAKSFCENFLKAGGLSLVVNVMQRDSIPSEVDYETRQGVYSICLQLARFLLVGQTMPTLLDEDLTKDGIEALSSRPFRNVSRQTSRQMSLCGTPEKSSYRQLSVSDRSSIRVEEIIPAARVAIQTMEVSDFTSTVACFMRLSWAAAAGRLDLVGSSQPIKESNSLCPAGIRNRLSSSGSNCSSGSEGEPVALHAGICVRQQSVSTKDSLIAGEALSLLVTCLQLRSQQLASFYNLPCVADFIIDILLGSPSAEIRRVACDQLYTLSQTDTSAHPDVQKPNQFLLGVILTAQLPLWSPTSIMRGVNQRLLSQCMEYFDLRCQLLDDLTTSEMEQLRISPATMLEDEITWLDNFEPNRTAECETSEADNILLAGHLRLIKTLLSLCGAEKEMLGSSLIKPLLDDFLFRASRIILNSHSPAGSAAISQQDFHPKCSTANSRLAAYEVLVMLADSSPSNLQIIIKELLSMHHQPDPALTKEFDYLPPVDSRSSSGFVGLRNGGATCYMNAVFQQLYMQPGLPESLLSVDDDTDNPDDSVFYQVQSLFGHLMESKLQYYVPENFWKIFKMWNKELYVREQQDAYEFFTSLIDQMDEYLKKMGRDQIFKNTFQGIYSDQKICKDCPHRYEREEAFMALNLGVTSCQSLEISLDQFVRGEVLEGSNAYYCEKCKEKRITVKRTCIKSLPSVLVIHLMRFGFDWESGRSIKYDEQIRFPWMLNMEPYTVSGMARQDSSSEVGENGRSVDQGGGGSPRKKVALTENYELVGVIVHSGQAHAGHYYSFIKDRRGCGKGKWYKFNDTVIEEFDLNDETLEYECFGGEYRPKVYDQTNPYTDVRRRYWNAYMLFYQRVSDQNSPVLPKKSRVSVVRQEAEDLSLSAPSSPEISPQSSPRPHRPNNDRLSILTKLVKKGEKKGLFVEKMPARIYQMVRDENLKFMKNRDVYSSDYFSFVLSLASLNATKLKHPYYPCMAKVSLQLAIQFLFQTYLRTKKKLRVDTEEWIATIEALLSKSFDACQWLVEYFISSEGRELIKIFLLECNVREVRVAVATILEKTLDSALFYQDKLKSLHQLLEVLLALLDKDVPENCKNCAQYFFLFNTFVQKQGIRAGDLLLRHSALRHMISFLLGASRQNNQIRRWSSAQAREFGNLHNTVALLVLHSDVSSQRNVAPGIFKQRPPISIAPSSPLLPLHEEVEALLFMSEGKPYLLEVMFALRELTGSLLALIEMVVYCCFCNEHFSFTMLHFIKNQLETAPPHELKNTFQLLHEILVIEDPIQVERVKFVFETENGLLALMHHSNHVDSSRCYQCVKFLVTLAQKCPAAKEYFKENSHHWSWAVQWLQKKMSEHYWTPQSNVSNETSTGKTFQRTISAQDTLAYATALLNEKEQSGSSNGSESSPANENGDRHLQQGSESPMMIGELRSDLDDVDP

O=C(CCl)N1CCC(c2nc3ccccc3o2)CC1
inactive: [1] -0.537 | [2] -0.503 | [3] -0.466 | [4] -0.736

— the supplement of paper PMC11732987, “Enantioselective OTUD7B fragment discovery through chemoproteomics screening and high-throughput optimisation” (Communications Chemistry, 2025)
